Assay results from PubChem BioAssay AID2284424 (EPA ToxCast).
Calls of active or inactive are those of the source. Rule for the calls: active = hit-call score of the fitted dose curve at least 0.9, where 1 is the maximum; inactive = score below 0.9.

Tested on: SRY-box transcription factor 2 (SOX2) Protein Expression, SOX2 (gene 6657)
Test: CCTE_Deisenroth_DEVTOX-GLR_Ecto_SOX2: CCTE's DevTox GLR-Ecto Assay Evaluation of SRY-box transcription factor 2 (SOX2) Protein Expression, Deisenroth Lab
Protocol: CCTE_Deisenroth_DEVTOX-GLR_Ecto assay is a cell-based, multiplex-readout assay that uses RUES2-GLR, a human pluripotent cell line, with measurements taken at 48 hours after chemical dosing in a 384-well microplateCCTE_Deisenroth_DEVTOX-GLR_Ecto_SOX2 is 1 of 4 assay components calculated from the CCTE_Deisenroth_DEVTOX-GLR_Ecto assay and it measures an the percentage of cells in an ectoderm state. Using a type of inducible fluorescent protein reporter, gain-of-signal activity can be used to understand changes in gene expression with fluorescent microscopy. The percentage of SOX2+ cells are determined by calculating the number of SOX2+ cells divided by the cell count. To generalize the intended target to other relatable targets, this assay component is annotated to the transcription factor intended target family, where the subfamily is SRY-related HMG-box.Data from the assay component CCTE_Deisenroth_DEVTOX-GLR_Ecto_SOX2 was analyzed as 1 assay endpoint. The endpoint is the percent change in SOX2+ cell population relative to the 0.2% DMSO control in the CCTE_Deisenroth_DEVTOX-GLR_Ecto assay. Furthermore, this assay endpoint can be referred to as a primary readout, because this assay has produced multiple assay endpoints where this one serves as a measure of ectoderm differentiation.
All assay protocols are aligned to the DevTox GLR-Endo assay workflow. Cells are seeded into 384-well microplates for 24 hours prior to initiating differentiation in defined media for a total duration of 48 hours. A total of two chemical exposures are administered in 24-hour intervals during the 48-hour differentiation period. At the assay termination point, cells are fixed and stained with a fluorescent dye demarcating the nucleus. High-content imaging is used to acquire brightfield and fluorescent channel images across 5 fields per well. Cell identification and mean biomarker fluorescence intensities are calculated with image analysis software to determine the total cell counts for viability assessment and the biomarker expression frequency for each lineage-dependent assay. A typical experimental design tests a 10-point concentration series (1 nM - 200 uM) for 28 compounds in single technical replicate. Assay plate controls include non-differentiated pluripotent cells (baseline control), lineage-specific differentiated cells (differentiation control), and DMSO solvent exposed differentiated cells (solvent control). Experiments typically comprise a minimum of four experimental replicates (n=4).

Compound | outcome | AC50
CC/C(=C(/CC)c1ccc(O)cc1)c1ccc(O)cc1 | inactive | 
O=C1CCC(N2C(=O)c3ccccc3C2=O)C(=O)N1 (stereo unspecified) | inactive | 
O=C1NS(=O)(=O)c2ccccc21 | inactive | 
CCCC(CCC)C(=O)O | inactive | 
O=c1[nH]cc(F)c(=O)[nH]1 |  | 9.11 µM (active)
CC(=O)Nc1ccc(O)cc1 | inactive | 
Nc1nc2ncc(CNc3ccc(C(=O)N[C@@H](CCC(=O)O)C(=O)O)cc3)nc2c(=O)[nH]1 | inactive | 
CC1=C(/C=C/C(C)=C/C=C/C(C)=C\C(=O)O)C(C)(C)CCC1 |  | 5.86 µM (active)
CC1(C)S[C@@H]2[C@H](NC(=O)Cc3ccccc3)C(=O)N2[C@H]1C(=O)O | inactive | 
CC(C)(c1ccc(O)cc1)c1ccc(O)cc1 | inactive | 
Nc1cccc2c1C(=O)N(C1CCC(=O)NC1=O)C2=O (stereo unspecified) | inactive | 
CC1=C(/C=C/C(C)=C/C=C/C(C)=C/C(=O)O)C(C)(C)CCC1 |  | 0.471 µM (active)
CS(=O)(=O)OCCCCOS(C)(=O)=O |  | 21 µM (active)
O=C1NC(=O)C(c2ccccc2)(c2ccccc2)N1 | inactive | 
CCN(CC)CCNC(=O)c1c(C)[nH]c(/C=C2\C(=O)Nc3ccc(F)cc32)c1C | inactive | 
CN(Cc1cnc2nc(N)nc(N)c2n1)c1ccc(C(=O)N[C@@H](CCC(=O)O)C(=O)O)cc1 |  | 0.106 µM (active)
